PubChem BioAssay (NCI)
About 83,000 compounds went through this panel and 20% of them were active in at least one assay; those are over-represented in the sample as a whole.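 Step 1: grow cells in 96-well plates. Step 2: add test compound at a single concentration. Step 3: incubate 48 h. Step 4: record percent growth.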 The source made the active and inactive calls. Rule for the calls: active = growth percent below 10; inactive = the rest.

Columns and labels:
Experiment in all cases: NCI-60 one-dose screen, 48 h (100 = growth as untreated, 0 = no growth, -100 = all killed)
Settings in all cases: 10 µM unless noted
NCI-H23 lung = tested on: NCI-H23 lung
NCI-H226 lung = tested on: NCI-H226 lung
NCI-H322M lung = tested on: NCI-H322M lung
HOP-62 NSCLC = tested on: HOP-62 NSCLC
HOP-92 NSCLC = tested on: HOP-92 NSCLC
NCI-H522 lung = tested on: NCI-H522 lung
A549/ATCC NSCLC = tested on: A549/ATCC NSCLC
786-0 renal = tested on: 786-0 renal
COLO 205 colon = tested on: COLO 205 colon
DU-145 prostate = tested on: DU-145 prostate
K-562 leukemia = tested on: K-562 leukemia
MALME-3M melanoma = tested on: MALME-3M melanoma
MDA-MB-231 breast = tested on: MDA-MB-231 breast
RXF 393 renal = tested on: RXF 393 renal
SF-268 CNS = tested on: SF-268 CNS
SF-295 CNS = tested on: SF-295 CNS
SF-539 CNS = tested on: SF-539 CNS
UACC-257 melanoma = tested on: UACC-257 melanoma
M14 melanoma = tested on: M14 melanoma
NCI-H460 lung = tested on: NCI-H460 lung

Measured: growth

Cc1cccc(N=Nc2cccc(C)c2)c1
inactive: NCI-H23 lung 92.5% | NCI-H226 lung 100% | NCI-H322M lung 98.5% | HOP-62 NSCLC 104% | HOP-92 NSCLC 85.9% | NCI-H522 lung 97.4% | A549/ATCC NSCLC 104% | 786-0 renal 116% | COLO 205 colon 111% | DU-145 prostate 112% | K-562 leukemia 138% | MALME-3M melanoma 100% | MDA-MB-231 breast 86.4% | RXF 393 renal 115% | SF-268 CNS 110% | SF-295 CNS 97.9% | SF-539 CNS 110% | UACC-257 melanoma 113% | M14 melanoma 108%

CN(C)c1ccc(C(=S)c2ccc(N(C)C)cc2)cc1
inactive: NCI-H23 lung 78.9% | NCI-H226 lung 85.9% | NCI-H322M lung 103% | HOP-62 NSCLC 65.8% | NCI-H460 lung 92.6% | HOP-92 NSCLC 71.3% | NCI-H522 lung 29% | 786-0 renal 95.6% | COLO 205 colon 62% | DU-145 prostate 98.9% | K-562 leukemia 28.4% | MALME-3M melanoma 50.3% | MDA-MB-231 breast 72.2% | RXF 393 renal 84.2% | SF-268 CNS 79.7% | SF-295 CNS 80% | SF-539 CNS 77.1% | UACC-257 melanoma 81% | M14 melanoma 51.1%

COc1ccc(C2C3=C(COC3=O)N(CCO)c3cc4c(cc32)OCO4)cc1OC (stereo unspecified)
inactive: NCI-H23 lung 73.6% | NCI-H226 lung 115% | NCI-H322M lung 104% | HOP-62 NSCLC 70.6% | HOP-92 NSCLC 68.7% | NCI-H522 lung 66.2% | A549/ATCC NSCLC 90.7% | 786-0 renal 84% | COLO 205 colon 83.6% | DU-145 prostate 100% | K-562 leukemia 52% | MALME-3M melanoma 104% | MDA-MB-231 breast 101% | RXF 393 renal 81.4% | SF-268 CNS 91% | SF-295 CNS 62.6% | SF-539 CNS 91.9% | UACC-257 melanoma 90.6% | M14 melanoma 68.6%

O=C(c1ccc(Br)cc1)C(Br)C(c1ccc(Cl)cc1)C(c1ccccc1)[N+](=O)[O-] (stereo unspecified)
inactive: NCI-H23 lung 91.4% | NCI-H226 lung 99.3% | NCI-H322M lung 101% | HOP-62 NSCLC 99.7% | HOP-92 NSCLC 107% | NCI-H522 lung 85.7% | A549/ATCC NSCLC 93.8% | 786-0 renal 90.3% | COLO 205 colon 110% | DU-145 prostate 97.5% | K-562 leukemia 106% | MALME-3M melanoma 86.2% | MDA-MB-231 breast 85.4% | RXF 393 renal 77.2% | SF-268 CNS 90.2% | SF-295 CNS 95.1% | SF-539 CNS 96% | UACC-257 melanoma 102% | M14 melanoma 92.8%

COc1c2c(cc3c1C(=O)N[C@@H]1[C@@H](O)[C@@H](O)[C@H](O)C[C@@H]31)OCCO2
inactive: NCI-H23 lung 104% | NCI-H226 lung 92.6% | NCI-H322M lung 93.5% | HOP-62 NSCLC 99.9% | HOP-92 NSCLC 91.6% | NCI-H522 lung 93.4% | A549/ATCC NSCLC 96.5% | 786-0 renal 97.4% | DU-145 prostate 107% | K-562 leukemia 95.6% | MALME-3M melanoma 106% | MDA-MB-231 breast 109% | RXF 393 renal 102% | SF-268 CNS 97.9% | SF-295 CNS 99.6% | SF-539 CNS 106% | UACC-257 melanoma 98.8% | M14 melanoma 105%

COc1ccc2c(c1)CC[C@@H]1[C@@H]2CC[C@]2(C)C3C(=CC(COC(C)=O)C4C(=O)N(c5ccc(Cl)cc5)C(=O)C43)C[C@@H]12 (stereo partly specified)
inactive: NCI-H23 lung 91.8% | NCI-H226 lung 97.3% | NCI-H322M lung 107% | HOP-62 NSCLC 98.4% | HOP-92 NSCLC 90.7% | NCI-H522 lung 89.9% | A549/ATCC NSCLC 110% | 786-0 renal 111% | COLO 205 colon 118% | DU-145 prostate 106% | K-562 leukemia 52.4% | MALME-3M melanoma 101% | MDA-MB-231 breast 103% | RXF 393 renal 110% | SF-268 CNS 91.7% | SF-295 CNS 105% | SF-539 CNS 114% | UACC-257 melanoma 109% | M14 melanoma 98.8%

Cc1c2cnccc2c(C)c2c1c1cc(CO)ccc1n2C
active: NCI-H23 lung -46.1% | NCI-H226 lung -68.5% | NCI-H322M lung -40.2% | HOP-62 NSCLC -48.8% | HOP-92 NSCLC -20% | NCI-H522 lung -72.6% | A549/ATCC NSCLC -28.2% | 786-0 renal -13.1% | COLO 205 colon -51.2% | DU-145 prostate -0.903% | K-562 leukemia 1.71% | MALME-3M melanoma -87.6% | MDA-MB-231 breast -52.1% | RXF 393 renal -84.7% | SF-268 CNS -28.8% | SF-295 CNS -26.6% | SF-539 CNS -68% | UACC-257 melanoma -52.7% | M14 melanoma -90.9%

c1csc(-c2cn3nc(-c4c[nH]c5ccccc45)sc3n2)c1
active: NCI-H522 lung -6.13% | COLO 205 colon 5.46% | SF-539 CNS -12.8% | M14 melanoma 8.8%
inactive: NCI-H23 lung 36.9% | NCI-H226 lung 72.4% | NCI-H322M lung 25% | HOP-62 NSCLC 27% | HOP-92 NSCLC 38.3% | A549/ATCC NSCLC 35% | 786-0 renal 42.2% | DU-145 prostate 13.4% | K-562 leukemia 15.6% | MALME-3M melanoma 23.7% | MDA-MB-231 breast 22.9% | RXF 393 renal 34.4% | SF-268 CNS 46.1% | SF-295 CNS 14.4% | UACC-257 melanoma 60.1%
